High-throughput results deposited in PubChem by National Center for Advancing Translational Sciences (NCATS).
Rango dissoc inh – inhibitors of RanGTP-induced Rango-importin beta complex dissociation. O95149+P62826. Biochemical FRET Rango-importin beta, RanGTP-induced dissociation. Potency, µM (top dose mostly 46.1 µM), for the others: at the highest dose activity change, negative = inhibition. 340,000 tested, 0.071% active. AID 540253; also: potency is read from the fitted curve at half-maximal effect; % of control where 0% means no effect; nearly all actives have a fitted effect of over 45% in size
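Compounds preincubate 5 min with complex of recombinant Rango and importin beta in PBS with 1 mM DTT. Ran (0.6 uM) loaded with 2 mM GTP plus 0.2 uM RCC1 starts dissociation; FRET is recorded 45 min later.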
Rango complex inh – prevents formation of the Rango-importin beta complex | Q14974 | Rango CFP/YFP FRET sensor + importin beta, 45 min | Potency, µM (titrated, usually from 92.2 µM), for inactives: at the highest dose inhibition of complex formation | 340,000 tested, 0.031% active;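 also: potency is read from the fitted curve at half-maximal effect; 0% = DMSO wells and 100% = buffer wells lacking importin beta; nearly all actives have a fitted effect of over 15% in size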
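FRET biosensor Rango (snurportin 1 IBB between N-terminal EYFP and C-terminal Cerulean), 50 nM in PBS/1 mM DTT/0.02% Tween-20/0.1% BSA, preincubated 5 min RT with compound; 0.125 microM importin beta added, 45 min RT, CFP/YFP FRET ratio read.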
MBNL1 CUG block – MBNL1-poly(CUG) RNA binding inhibition. Q9NR56. Potency, µM (highest dose often 57.5 µM), inactives show at the highest dose activity change, negative = inhibition, usual class: inhibitors. TR-FRET MBNL1-His/biotin-(CUG)12 binding, 665/545 ratio. 280,000 tested, 0.036% active; active = well fitted inhibition curve with a large enough effect in the signal ratio, with a control signal flat, not every such curve was filed as active; inconclusive = small, poorly fitted or top-dose-only effect, or effect the other way, or a change in a side signal; inactive = no such curve, though single readings can be large or run the other way; the % refers to the signal ratio; also: potency is read from the fitted curve at half-maximal effect; % is scaled to controls: 0 for no effect and ±100 for the full control effect
Target sequence (Q9NR56 whole entry, looked up): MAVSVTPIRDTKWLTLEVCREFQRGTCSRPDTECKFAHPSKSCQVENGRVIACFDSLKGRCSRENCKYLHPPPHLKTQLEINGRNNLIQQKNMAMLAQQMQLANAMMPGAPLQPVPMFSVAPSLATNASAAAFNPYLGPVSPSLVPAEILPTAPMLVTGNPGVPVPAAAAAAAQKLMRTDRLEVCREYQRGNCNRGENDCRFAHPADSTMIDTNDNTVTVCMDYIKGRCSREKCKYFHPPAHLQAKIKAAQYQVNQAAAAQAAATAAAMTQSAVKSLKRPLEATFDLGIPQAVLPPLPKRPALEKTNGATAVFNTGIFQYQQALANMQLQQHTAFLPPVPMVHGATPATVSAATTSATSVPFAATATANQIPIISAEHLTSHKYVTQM
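Inhibition of protein-RNA binding appears as loss of TR-FRET between terbium anti-His antibody on MBNL1-His and streptavidin-XL665 on biotin-(CUG)12. Activity is normalized to buffer-only and uninhibited-complex controls.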
ClpP mod – qHTS Assay for Activators of ClpP | ATP-dependent Clp protease proteolytic subunit (Bacillus subtilis (strain 168)), P80244 | purified B. subtilis ClpP, FRET peptide cleavage, 20 min | Potency, µM (top dose mostly 57.5 µM), for the others: at the top dose activity change, negative = active | 340,000 tested, 1.9% active; active = well fitted falling curve with a large enough effect; inconclusive = small, poorly fitted or top-dose-only effect; inactive = no such curve, though single readings can be large or run the other way; also: potency is read from the fitted curve at half-maximal effect; the source files actives as falling curves though it sought activators and does not explain the sign; nearly all actives have a fitted effect of over 65% in size
Target sequence (P80244 whole entry, looked up): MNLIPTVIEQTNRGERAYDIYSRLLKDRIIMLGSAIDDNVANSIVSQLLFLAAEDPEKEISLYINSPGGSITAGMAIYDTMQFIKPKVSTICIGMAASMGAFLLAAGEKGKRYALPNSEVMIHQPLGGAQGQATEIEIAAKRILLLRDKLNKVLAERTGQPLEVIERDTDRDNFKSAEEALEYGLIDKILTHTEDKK
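Purified B. subtilis ClpP, 10 microg/mL final in Tris/HCl pH8 with KCl, BSA, glycerol and Tween-20, cleaved an Abz/nitrotyrosine-quenched decapeptide. Fluorescence (ex 320, em 430) was read at 0 and 20 min at room temperature. Delta was normalized to 5.8 microM ADEP and DMSO/no-enzyme controls.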
CBFb RUNX1 block – CBF-beta/RUNX1 interaction disruption; Q01196+Q13951; AlphaScreen CBFb-His/RUNX1-biotin binding, biochemical; Potency, µM (doses to about 59.8 µM), inactives show top-dose activity, negative = inhibition, most hits filed as inhibitors; 230,000 tested, under 10 active; AID 1477; active = well fitted curve in the direction sought with a large enough effect; inconclusive = small, poorly fitted or top-dose-only effect, or effect the other way, or another doubt; inactive = no such curve, though single readings can be large or run the other way; also: % of control where 0% means no effect
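Inhibition was taken as any reduction in AlphaScreen signal from the CBF-beta–RUNX1 pair (His and biotin tags, 30 nM each), measured after compound (15 min) and bead (90 min) incubations at room temperature.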
The depositor's hits bear a star; ? = inconclusive; . = not tested or not shown; [ ] = remark or other dose. Shown is part of a subset that was picked to be rich in hits. Unless noted, calls follow the shape of the full dose curve.

SMILES	Rango dissoc inh	Rango complex inh	MBNL1 CUG block	ClpP mod	CBFb RUNX1 block
O=S(=O)(c1ccccc1)N1CCN(C(=S)Nc2ccccc2)CC1	-11%	-1%	3%	-2%	.
CCC(C)Sc1nc2ccccc2c(=O)[nH]1 (stereo unspecified)	2%	-1%	-6%	25µM*	-3%
CCCCc1nc2c(c3c1C[C@H](C)OC3)CN(C(=O)Cc1cccc(OC)c1)CC2	.	.	.	.	4%[13.1 µM]
O=C(NCCc1ccc(Cl)cc1)C1CCN(S(=O)(=O)c2ccc3[nH]ccc3c2)CC1	.	.	.	-4%	.
CC1(C)Cc2c(cnn2-c2ccccc2)C(=O)/C1=N\NC(=O)c1ccncc1	-7%	0%	.	-2%	.
O=c1ncccn1[C@@H]1O[C@H](CO)[C@@H](O)[C@H]1O	.	.	.	.	4%
CCOC(=O)c1cnn2c(C)cc(-c3ccc(F)cc3)nc12	-8%	1%	9%	28µM*	1%
O=C1CCCc2c1cc(C(=O)O)c(=O)n2-c1ccccc1	-17%	-1%	5%	.	2%
Cc1csc2nc(-c3cccc(NC(=O)c4c(F)cccc4F)c3)cn12	.	.	.	-6%	.
C[C@@H]1CC[C@@]2(OC1)OC1CC3C4CC=C5CC(O)CCC5(C)C4CCC3(C)C1[C@@H]2C (stereo partly specified)	.	.	.	.	-6%
CC1(C)CC(=O)C=C(Nc2ccc(OCC(F)(F)C(F)F)cc2)C1	5%	0%	4%	18µM*	0%
COc1ccc(CC(=O)Nc2ccc(-c3cn4ccc(C)cc4n3)cc2)cc1	10%	?	1%	16µM*	-1%
CC1(C)Cc2c(C#N)c(NCc3ccco3)nc(-c3ccco3)c2CO1	?	?	21%	32µM*	15%
N=C1CCCN1CC(=O)c1ccc(Cl)cc1	2%	-1%	6%	2%	0%
Cc1ccc(NC(=O)C(Nc2ccccc2)c2ccccc2)cc1 (stereo unspecified)	5%	0%	.	.	19%
Clc1ccc(CNCCCSc2ncccn2)cc1	-4%	0%	-5%	.	.
CC(C)OCCCNC(=O)CCCN1C(=O)CCn2nc(-c3cccn3C)cc21	.	.	.	-2%	.
CN(C(=O)c1ccno1)c1nnc(-c2ccccn2)s1	0%	-4%	-7%	-23%	-6%
Cc1ccc2nc(-c3ccc(NC(=O)CN4C(=O)NC(C)(c5ccc(OC(F)F)cc5)C4=O)cc3)sc2c1 (stereo unspecified)	5%	-1%	18%	14µM*	-6%
COc1cc2ccccc2cc1C(=O)Nc1cc(C)ccn1	4%	0%	12%	3%	.
COc1ccc2oc(C(=O)OCC(=O)NC3CCS(=O)(=O)C3)c(C)c2c1 (stereo unspecified)	.	.	.	4%	.
CC(=O)Oc1ccc(NC(=O)C2CCCCC2)c(C(=O)O)c1	5%	3%	-5%	28µM*	12%
CCOc1ccc2nc(NCCNC(=O)Nc3cccc(C)c3)c(C#N)cc2c1	?	?	11%	16µM*	9%
COc1ccc2c(c1)c1c(c(=O)n(Cc3ccccc3)c(=O)n1CC(=O)NCc1ccccc1)n2C	.	.	.	4%	.
Clc1cccc(-c2cc3nc4c(c(N5CCN(c6cnccn6)CC5)n3n2)CCCC4)c1	1%	3%	7%	10µM*	-3%
SMILES	Rango dissoc inh	Rango complex inh	MBNL1 CUG block	ClpP mod	CBFb RUNX1 block
COc1cc(CN2CCN(S(=O)(=O)c3ccc(NC(C)=O)cc3)CC2)cc(OC)c1OC	.	.	.	-2%	.
CCC(C)NC(=O)CSC1=Nc2ccccc2C2=NC(c3ccccc3)C(=O)N12 (stereo unspecified)	-3%	1%	-6%	16µM*	0%
CCOC(=O)c1[nH]c2ccc(OC)cc2c1NC(=O)CCN1CCC(C)CC1	9%	-2%	9%	28µM*	-1%
O=C(O)c1cc(Cl)c2ccccc2c1O	1%	0%	16%	28µM*	-7%
COc1ccccc1CNC(=O)c1ccccc1NS(C)(=O)=O	2%	3%	-1%	28µM*	5%
CCCCCNc1nc2sc3c(c2c(=O)n1-c1cccc(Cl)c1)CCN(C)C3	16µM*	?	6%	-2%	4%
CCOC(=O)CC1=C(C(=O)OCC)C(c2ccc(OC)c(OC)c2)C(C#N)=C(N)O1 (stereo unspecified)	-10%	?	5%	0%	-2%
O=C(c1nn2c(C(F)(F)F)cc(-c3ccc(F)cc3)nc2c1Cl)N1CCOCC1	2%	-2%	?	-4%	0%
COc1cccc(CNc2nc3cc(-c4cccc(Cl)c4)sc3c(=O)n2C)c1	.	.	.	20µM*	.
CCCCN1CC(C(=O)NCc2ccc(C)cc2)CC1=O (stereo unspecified)	-12%	-3%	-13%	20µM*	3%
Cc1c(O)ccc2c3c(c(=O)oc12)CCCC3	?	?	4%	25µM*	5%
COCCCn1c(C(=O)N2CCOCC2)cc2c(=O)n3cccc(C)c3nc21	-4%	-2%	.	28µM*	.
CC1(c2ccc(OC(F)F)cc2)NC(=O)N(CC(=O)Nc2ccccc2)C1=O (stereo unspecified)	1%	0%	5%	.	.
O=C(NN=C1C2CC3CC(C2)CC1C3)c1cc(Cl)ccc1O	-8%	-6%	1%	28µM*	1%
COc1ccc(-c2ccc(-c3noc(C)n3)c(OC)n2)cc1	-7%	?	32%	14µM*	8%
COc1ccc(-c2nc3c(c4c2C[C@H](c2ccccc2)OC4)CN(S(=O)(=O)c2ccc(C#N)cc2)CC3)c(C)c1	.	.	.	.	-4%[13.1 µM]
Cc1cccc2cc(C#N)c(NCCNS(=O)(=O)c3ccc4c(c3)OCCO4)nc12	?	?	3%	32µM*	?
S=C(c1ccc(Br)cc1)N1CCCC1	1%	-1%	-4%	25µM*	.
Cc1ccc(-n2c(/C=C/c3c(C)n(C)c4ccccc34)nc3ccccc3c2=O)cc1	.	.	.	0%	.
CCCCn1nc(NC(=O)CCC)c2cc3cc(OC)ccc3nc21	?	?	13%	32µM*	.
COc1cc(CNCCCSc2nnnn2C)cc(Br)c1OC	.	.	.	0%	.
COc1ccc(C)cc1NC(=O)Nc1cccc(OCc2cc(=O)n3ccc(C)cc3n2)c1	.	.	.	-13%	.
Cc1cccc(CSc2nc(-c3cccs3)ccc2C#N)c1	.	.	.	4%	.
